A549 tox-1 = A549 cytotoxicity, counter-screen for Nrf2 inhibitors | 390,000 compounds, 0.16% hits | Potency, µM (doses to about 46 µM), inactives show top-dose activity change, negative = cytotoxicity, usual class: inhibitors | A549 ARE-Fluc cells, CellTiter-Fluor viability, 18-24 h | AID 504648; also: % is scaled to controls: 0 for no effect and ±100 for the full control effect
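A549 ARE-Fluc cells in 5% FBS OPTI-MEM, 5000 cells/well, rested 2 h then exposed to compounds in concentration-response for 18-24 h at 37 °C. Viability by CellTiter-Fluor fluorescence (Ex 405/Em 525) after 30 min; luciferase luminescence (BugLite, 15 min, RT) read afterwards.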
ATXN2 expr inh = ATXN2 expression inhibition | HEK-293 ATXN2-luciferase reporter, luminescence, 24 h | Potency, µM (top dose mostly 57 µM), inactives show at the top dose activity change, negative = inhibition, actives largely listed as inhibitors | 360,000 compounds, 0.72% hits; also: % is scaled to controls: 0 for no effect and ±100 for the full control effect; nearly all actives have a fitted effect of over 55% in size
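qHTS (up to 57 uM final) was run with 24 h compound exposure of reporter cells at 37 °C. Each well was multiplexed: SteadyGlo luminescence measured ATXN2-luciferase expression after a fluorogenic Gly-Phe-AFC viability readout (25 uM final).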
Nrf2 inh = blocks Nrf2 signaling. A549 ARE-Fluc reporter, luciferase luminescence, 18-24 h. Potency, µM (top dose mostly 46 µM), for the others: top-dose activity change, negative = inhibition, usual class: inhibitors. 360,000 compounds, 2.1% hits. AID 504444; also: % is scaled to controls: 0 for no effect and ±100 for the full control effect; nearly all actives have a fitted effect of over 60% in size
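A549 ARE_Fluc cells, 5000/well, 5% FBS OPTI-MEM; compounds in dose-response, 18-24 h at 37 °C/5% CO2; CellTiter-Fluor viability read (Ex 405/Em 525), then BugLite luciferase luminescence = Nrf2 activity.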
S2 tox = reduces viability in counter-screen for ATXN expression inhibitors; S2 cells (HEK-293 line with an ATXN2-luciferase reporter) viability, CellTiter-Fluor protease fluorescence, 24 h; Potency, µM (doses to about 56.7 µM), actives largely listed as cytotoxic; 400,000 compounds, 0.49% hits; AID 651635; also: nearly all actives have a fitted effect of over 40% in size
Nrf2 ARE act = Nrf2 pathway activation. AREc32 ARE-luciferase reporter (MCF7-derived line), luminescence, 24 h. Potency, µM (series often up to 46.1 µM), for the others: top-dose activation, actives largely listed as activators. 410,000 compounds, 0.31% hits. AID 624171; also: % of control where 0% means no effect; nearly all actives have a fitted effect of over 65% in size
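Cells of the AREc32 ARE-luciferase line are plated in OPTI-MEM containing 5% FBS and left overnight at 37 deg C. Compounds are pinned in, incubation continues 24 hr, and firefly luciferase signal is then measured.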
FLuc counter 3 = blocks purified firefly luciferase in Nrf2 counterscreen; purified firefly luciferase, luminescence inhibition; shares compounds with Nrf2 inh; 1,400 compounds, 4% hits; Potency, µM (top dose mostly 57.5 µM), for inactives: top-dose activity change, negative = inhibition, hits mostly inhibitors; AID 720522; also: % is scaled to controls: 0 for no effect and ±100 for the full control effect; nearly all actives have a fitted effect of over 65% in size
Target sequence (P08659 whole entry, looked up): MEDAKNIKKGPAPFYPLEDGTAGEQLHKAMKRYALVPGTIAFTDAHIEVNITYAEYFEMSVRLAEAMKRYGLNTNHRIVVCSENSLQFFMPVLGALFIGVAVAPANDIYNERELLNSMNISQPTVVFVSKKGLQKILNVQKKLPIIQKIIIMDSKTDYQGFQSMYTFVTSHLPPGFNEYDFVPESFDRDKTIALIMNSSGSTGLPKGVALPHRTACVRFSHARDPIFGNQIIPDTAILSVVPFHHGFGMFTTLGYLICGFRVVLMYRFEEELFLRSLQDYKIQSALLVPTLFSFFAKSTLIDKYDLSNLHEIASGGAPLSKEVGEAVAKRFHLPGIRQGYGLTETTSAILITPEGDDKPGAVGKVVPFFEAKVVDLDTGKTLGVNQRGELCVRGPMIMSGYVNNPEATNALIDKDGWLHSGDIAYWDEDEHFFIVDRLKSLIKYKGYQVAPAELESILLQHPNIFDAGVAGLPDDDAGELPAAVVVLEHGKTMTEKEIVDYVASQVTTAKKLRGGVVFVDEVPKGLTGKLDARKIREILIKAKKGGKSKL
A549 tox-2 = toxic to A549 ARE-Fluc cells in Nrf2 counterscreen; shares compounds with Nrf2 inh; A549 ARE-Fluc cells, cytotoxicity counterscreen; Potency, µM (highest dose often 46.1 µM), for the others: top-dose activity change, negative = cytotoxicity, most hits filed as inhibitors; 1,400 compounds, 2% hits; AID 720523;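 also: cells exposed to compounds for 18 to 24 hours; % is scaled to controls: 0 for no effect and ±100 for the full control effect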
ARE-Fluc inh = confirmation of Nrf2 inhibitors in A549 ARE reporter cells | A549 ARE-firefly luciferase reporter, luminescence | 1,400 compounds, 74% hits | shares compounds with Nrf2 inh | Potency, µM (highest dose often 46.1 µM), inactives show top-dose activity change, negative = inhibition, hits mostly inhibitors | AID 720524; also: % is scaled to controls: 0 for no effect and ±100 for the full control effect; nearly all actives have a fitted effect of over 65% in size
An asterisk follows results filed as active; i = inactive; u = inconclusive; x = no result shown; [ ] = remark or other dose. An excerpt weighted towards active compounds, which were near 2.9% of everything screened. Calls follow the shape of the dose curve; as a rule, active = well fitted curve in the direction sought with a large enough effect; inconclusive = small, poorly fitted or top-dose-only effect, or another doubt; inactive = no such curve, though single readings can be large; an effect the other way counts as inactive or inconclusive. Potency is read from the fitted curve at half-maximal effect.

SMILES	A549 tox-1	ATXN2 expr inh	Nrf2 inh	S2 tox	Nrf2 ARE act	FLuc counter 3	A549 tox-2	ARE-Fluc inh
CCOC(=O)N1CCC(Nc2ncnc3c2cnn3-c2ccc(C)cc2C)CC1	-16.4%	u	8.2µM*	i	0.7%	0.7%	-1.7%	13µM*
C/C(=N\NC(=O)c1cc(-c2cccs2)nc2ccccc12)c1ccccn1	u	2.82µM*	2.06µM*	i	5.4%	9.53µM*	-23.4%	1.84µM*
CC12CCC(=O)C=C1CCC1C2C(O)CC2(C)C1CCC2(O)C(=O)COC(=O)COCC(=O)O (stereo not drawn)	-6.2%	7.4%	0.291µM*	i	1.9%	2.3%	-12.3%	0.0731µM*
CC(C)CC[n+]1ccccc1/C=C/c1ccc(N(C)C)cc1	u	u	7.31µM*	u	2.8%	2.2%	u	5.8µM*
CC(O)CNc1nc2c(c(=O)n(C)c(=O)n2C)n1Cc1cccc(C(F)(F)F)c1 (stereo not drawn)	2.3%	-11.3%	-9.2%	i	2.4%	x	x	x
O=C(NC1CCN(Cc2ccccc2)CC1)c1ccc2c(c1)[nH]c(=O)n2Cc1ccc(F)cc1	u	-26.6%	4.61µM*	i	6.9%	0.5%	-15.5%	9.2µM*
COc1ccc2nc(SC(C(=O)c3ccccc3)c3ccccc3)nc(C)c2c1 (stereo not drawn)	16.8%	-7.3%	-17.9%	i	0.5%	x	x	x
C[n+]1ccccc1/C=C/c1c(F)cccc1F	u	13.4%	2.59µM*	i	-0.6%	1.3%	-29.8%	2.06µM*
COc1ccc(/C=C/C(=O)NC(=S)NCCc2ccc(OC)c(OC)c2)cc1	u	u	7.31µM*	u	-0.7%	-3.9%	-12.6%	5.4%
COc1ccc(C(C)(NC(C)=O)c2nc(-c3cccc(F)c3)cs2)cc1 (stereo not drawn)	x	0.1%	x	i	-1.4%	x	x	x
Cc1cccc(C(=O)Nc2ccc3oc(-c4ccncc4)nc3c2)c1	-2.4%	x	9.2µM*	x	-1.0%	-17.7%	-4.6%	1.46µM*
O=C(Nc1ccc(Cl)cc1)Nc1ccc(N2CCCC2)c(S(=O)(=O)Nc2ccccc2Cl)c1	u	u	3.26µM*	i	2.4%	0.4%	u	6.51µM*
CCCCn1c(-c2cccc(F)c2)nc2c1c(=O)[nH]c(=O)n2CC(C)C	0.0%	-4.7%	26.1%	i	-0.5%	x	x	x
Cc1ccc(C[n+]2ccccc2)cc1	-8.7%	6.5%	5.17µM*	i	0.1%	1.4%	-1.0%	20.6µM*
Cc1ccc(S(=O)(=O)NCc2ccncc2)cc1	-5.5%	-27.0%	2.59µM*	i	2.0%	2.7%	-7.0%	18.4µM*
COc1ccc(S(=O)(=O)c2nnn(-c3ccc(C(C)C)cc3)c2C)cc1	-20.1%	6.5%	9.2µM*	i	0.2%	-0.8%	-1.2%	5.17µM*
Oc1c(C(Nc2nccs2)c2ccc(C(F)(F)F)cc2)ccc2cccnc12 (stereo not drawn)	-10.4%	12.6µM*	4.61µM*	i	0.1%	-11.2%	-23.2%	5.8µM*
C=CC[n+]1c(-c2ccc(C)cc2)csc1Nc1ccc(NC(C)=O)cc1	-13.3%	x	6.51µM*	u	2.3%	-25.5%	-8.3%	6.51µM*
Cc1ccc(S(=O)(=O)Nc2ccc(Cl)cc2C(=O)c2ccccc2)cc1	-24.3%	-6.5%	5.8µM*	i	3.4%	1.9%	10.2%	-2.0%
O=C(CCCOc1ccccc1)Nc1nnc(C2CCCO2)s1 (stereo not drawn)	0.0%	1.7%	13.6%	i	-0.3%	x	x	x
CC(=O)Nc1sc2c(c1-c1nc3ccccc3s1)CCN(C(C)C)C2	-10.5%	5.32µM*	6.51µM*	u	-5.3%	0.4%	-27.0%	6.51µM*
CCCNC(=O)C1(CC2CC(c3ccccc3)=NO2)CCN(C(=O)CCCCCBr)CC1 (stereo not drawn)	7.7%	5.0%	-0.6%	i	0.2%	x	x	x
CCCc1c(O)nc(SCC(=O)NCCc2ccc(OC)c(OC)c2)[nH]c1=O	-2.2%	-18.0%	x	i	-0.6%	x	x	x
CCOc1ccc(S(=O)(=O)N(C(=O)c2ccncc2)c2ccc3oc(C)c(C(=O)OC)c3c2)cc1	u	x	0.651µM*	x	-1.4%	1.2%	-14.7%	-17.6%
C=CCn1c(SCC(=O)Nc2cccnc2Cl)nnc1-c1ccc(C(C)(C)C)cc1	0.6%	15.3%	-7.5%	i	0.0%[9.22 µM]	x	x	x
SMILES	A549 tox-1	ATXN2 expr inh	Nrf2 inh	S2 tox	Nrf2 ARE act	FLuc counter 3	A549 tox-2	ARE-Fluc inh
COc1ccc(C(=O)N/N=C(\C)c2ccccn2)cc1OC	u	u	5.17µM*	u	u	-16.4%	-46.9%	x
COc1ccc(C(=O)NCN2CCN(c3ccccc3)CC2)cc1OC	0.8%	-11.6%	-15.7%	i	0.1%	x	x	x
Cc1cc(N2CCN(C)CC2)nc2ccc(NC(=O)c3ccc(Br)o3)cc12	-9.1%	9.8%	20.1%	u	3.9%	x	x	x
C/C(=N/NC(=O)c1ccc(C(C)(C)C)cc1)c1ccccn1	u	u	5.8µM*	i	12.8%	10.7µM*	u	u
COc1cc(C2CC(=O)c3c([nH]c(C(=O)OCc4ccc(C)cc4)c3C)C2)cc(OC)c1OC (stereo not drawn)	-9.2%	x	2.31µM*	x	4.0%	-0.1%	-2.9%	4.61µM*
O=C(c1cnc2cc(-c3ccccc3)nn2c1)c1cc([N+](=O)[O-])ccc1O	u	-24.4%	u	i	2.6%	x	x	x
Cc1n[nH]c(=O)c2c(NC(=O)CSc3ccc(F)cc3)oc(C)c12	-4.3%	-21.2%	-11.1%	i	0.3%	x	x	x
O=C(NNC1CC(=O)N(c2ccc(Cl)cc2)C1=O)c1ccccn1 (stereo not drawn)	11.1%	x	9.9%	u	0.9%	x	x	x
Cc1ccccc1OCC(O)Cn1nnc2ccccc21 (stereo not drawn)	-7.0%	56.5%	u	i	2.3%	x	x	x
CC1CN(C(=O)Nc2ccc(C(=O)NCCc3ccccc3Cl)cc2)c2ccccc2S1 (stereo not drawn)	-3.8%	22.8%	-19.6%	i	3.1%	x	x	x
O=C(Nc1ccc(N2CCOCC2)c(S(=O)(=O)Nc2ccccc2Cl)c1)c1ccc(=O)[nH]n1	-0.1%	-24.1%	-19.9%	u	0.7%	x	x	x
COC(=O)c1c(C)oc2ccc(N(C(=O)c3ccncc3)S(=O)(=O)c3ccc(OC)cc3)cc12	u	x	0.82µM*	x	-1.1%	-3.0%	-7.4%	14.6µM*
CC1(C)CC(N2CCOCC2)=CC(=S)N1	x	4.2%	x	i	-0.3%	x	x	x
